Mdm2-MdmX inh = inhibitors of human Mdm2/MdmX interaction; O15151+Q00987; SaOS-2 split-luciferase Mdm2/MdmX complementation, luminescence; inhibition, % at 8 µM; 3% of 330,000 active; AID 485346;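 active = inhibition of at least 50% at 8 µM in the primary screen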
CSC inhib = blocks cancer stem cells; cancer stem cell-like cells viability, luminescence; inhibition, % at 7.5 µM; 1.1% of 300,000 active; AID 2717; in the data active = inhibition above about 75%; inconclusive = no clear call, values can overlap the other calls; tested in HMLE shEcad cells
Gli-Sufu block = antagonists of Gli-Sufu signaling. inhibition, % at 5 µM. AID 588413. Sufu-KO-LIGHT fibroblasts, Gli luciferase reporter luminescence. 0.74% of 340,000 active;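 active = inhibition above about 55%, limit read from the data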;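 also: 0% = DMSO-treated cells and 100% = wells with medium but no cells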
697 NFkB inh = lowers PMA/ionomycin-induced NF-kB signal in 697 B cells | 697 B-cell NF-kB luciferase reporter, 16 h | inhibition, % at 4 µM | 0.33% of 330,000 active | AID 435022; in the data active = inhibition above about 35%
aSyn UTR inh = 5' untranslated region of α-synuclein, MLPCN primary screen | 0.82% of 300,000 active | AID 1813 | inhibition, % (tested at 7.5 µM) | alpha-synuclein 5'UTR reporter, inhibitor activity; in the data active = inhibition above about 60%; inconclusive = no clear call, values can overlap the other calls;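 also: H4 neuroglioblastoma cells stably carrying SNCA 5'UTR luciferase fusion; 0% = DMSO wells and 100% = positive control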
Jurkat NFkB inh = inhibitors of the PMA/ionomycin-induced NF-kB reporter in Jurkat cells; PMA/ionomycin-induced NF-kB luciferase reporter, luminescence; inhibition, % at 4 µM; 0.53% of 330,000 active; AID 435003; in the data active = inhibition above about 50%
Mdm2 MdmX conf = human Mdm2/MdmX binding inhibition, confirmed | shares compounds with Mdm2-MdmX inh | luminescent assay | inhibition, % at 8 µM | 55% of 10,000 active | AID 489028; in the data active = inhibition above about 40%
Full FLuc ctr = full-length luciferase inhibition in Mdm2/MdmX counter-screen. AID 504607. shares compounds with Mdm2-MdmX inh. 77% of 6,200 active. inhibition, % at 8 µM. SaOS-2 full-length luciferase counterscreen, luminescence;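 active = mean inhibition at 8 µM reaching about 37%, which flags the compound as non-specific, limit read from the data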;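 also: p53-null SaOS-2 cells with luciferase driven by a doxycycline-inducible promoter; compound on cells about two nights before reading with doxycycline added after day one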
Starred values were filed as active, the others as inactive; ? = inconclusive; / = no result given. The list is not random: actives were taken first. Their share in the collection is about 4.5%.

SMILES	Mdm2-MdmX inh	CSC inhib	Gli-Sufu block	697 NFkB inh	aSyn UTR inh	Jurkat NFkB inh	Mdm2 MdmX conf	Full FLuc ctr
OC1(c2ccccc2)CN(c2ccccc2)C2=[N+]1CCS2 (stereo not drawn)	-19.9	-5.0	-4.6	-7.9	-33.0	0.6	/	/
NS(=O)(=O)c1ccc(N=Nc2c(O)ccc3ccccc23)cc1	26.1	27.5	13.6	-28.3	-0.1	16.0	/	/
O=c1c(Cl)nc2cc(Cl)ccc2n1CCNc1ncc(C(F)(F)F)cc1Cl	96.8*	-1.4	2.4	10.2	109.5*	17.0	43.4*	6.5
O=C(ONC1=NCCCCC1)c1c(F)cccc1F	65.0*	7.1	-2.0	-13.1	22.8	0.1	26.8	/
Cc1ncc(CO)c2cc(C(N)=O)c(=Nc3ccccc3)oc12	-9.0	-1.4	-4.6	-19.8	11.6	-12.4	/	/
O=C(NCc1cccc(C(F)(F)F)c1)N1CCN(S(=O)(=O)c2ccccc2F)CC1	33.5	-4.7	-5.4	1.6	18.3	-2.4	/	/
CCCCOC(=O)Cn1c(=O)n(CC(=O)OCCCC)c2ccccc21	-8.5	-2.1	-12.6	-4.6	1.0	-2.0	/	/
CC(C)(C)c1ccc(C(=O)NCCC(=O)NCc2cccs2)cc1	-0.1	3.0	-24.6	13.5	5.6	-6.1	/	/
COc1cccc(-c2nc(CCl)cs2)c1	8.3	-4.5	-13.8	6.5	-28.1	-30.6	/	/
CC(OC(=O)CCN=C1NS(=O)(=O)c2ccccc21)C(=O)Nc1ccc(F)cc1 (stereo not drawn)	8.1	-6.5	-0.3	-1.6	6.4	-2.8	/	/
Cc1cc(C)c2nc(N3CCC(C(=O)NCCCN4CCCCC4)CC3)sc2c1	83.9*	-1.8	10.1	-11.5	-32.9	-8.2	42.9*	46.4*
Cn1c(=O)n(Cc2ccc(F)cc2)c(=O)c2c1nc1n2CCCN1Cc1ccccc1	15.4	0.4	22.7	-2.9	43.2	16.1	/	/
COc1ccc(CCNC(=O)[C@@H](NC(=O)N2CC(=O)Nc3ccccc32)C(C)C)cc1OC	9.3	-12.1	-19.6	5.4	7.1	-3.3	/	/
Cc1nnc(NC(=O)c2ccc3c(c2)OCO3)s1	-48.0	14.4	-60.4	-65.0	-150.2	-22.5	/	/
Cc1cccc(NC(=O)Cn2cnc3c(oc4ccccc43)c2=O)c1C	64.0*	-7.5	-4.0	12.3	-9.4	0.8	0.4	/
Cc1ccccc1OCC(O)Cn1c(=N)n(Cc2ccccc2)c2ccccc21 (stereo not drawn)	97.4*	?	35.0	-35.9	113.2*	24.2	95.7*	28.9
CC(C)(C)c1ccc(Cn2nnc3c(=O)[nH]c(C4CCCN(C(=O)Cc5cccs5)C4)nc32)cc1 (stereo not drawn)	34.2	0.3	-10.9	-16.8	16.4	-2.0	/	/
Cc1noc2ncnc(Sc3c(Cl)cccc3Cl)c12	53.5*	10.5	3.5	14.2	-11.4	-2.2	20.1	/
Cc1cccc(NNC(=S)Nc2c(C)cccc2C)c1	-2.0	/	20.2	-8.5	1.0	-6.9	/	/
O=C(C1CCN(Cc2ccc(Cl)cc2)CC1)N1CCN(C(c2ccccc2)c2ccccc2)CC1	56.5*	64.2	17.6	-11.1	-0.4	5.7	25.1	/
N=c1c2c(ncn1CCCO)Oc1c(ccc3ccccc13)C2c1ccccc1 (stereo not drawn)	62.5*	49.7	/	-15.0	-33.8	12.1	31.4	/
N#Cc1ccccc1OCC(=O)N1CCN(C(=O)c2ccco2)CC1	31.2	-17.9	-12.2	12.1	22.2	0.6	/	/
O=C1CC(/C=C/c2ccc([N+](=O)[O-])cc2)=Nc2ccccc2N1	52.9*	2.8	-18.3	-5.1	-112.1	-28.7	34.6	60.6*
Cc1cccc(C)c1NC(=O)CN(C)C(=O)CN1C(=O)NC2(CCCC2)C1=O	8.0	-17.0	5.9	25.8	-1.8	17.6	/	/
COc1ccc(-c2csc(/C(C#N)=C/Nc3ccc4c(c3)OCCO4)n2)cc1	52.0*	4.6	6.1	13.4	-14.0	21.4	7.7	/
SMILES	Mdm2-MdmX inh	CSC inhib	Gli-Sufu block	697 NFkB inh	aSyn UTR inh	Jurkat NFkB inh	Mdm2 MdmX conf	Full FLuc ctr
Cn1c(=O)n(C)c2cc(NC(=O)CCl)ccc21	69.4*	-5.9	23.9	8.8	-180.0	3.5	67.0*	45.7*
Cc1ccc(-c2cc(-c3ccc(C)o3)nc(N)c2C#N)cc1	0.0	2.4	-12.9	12.1	19.8	-2.7	/	/
Cc1ccc2[nH]cc(/C=C/c3cc[n+](C)cc3)c2c1	71.6*	-9.5	25.9	-4.9	64.5*	27.5	61.4*	56.9*
COc1ccc(C(=O)NC2CC(C)(C)Cc3occc32)cc1 (stereo not drawn)	-5.1	-7.2	2.2	1.5	-3.9	5.5	/	/
COc1cc(/C=C(\C#N)C(=O)NC2CCCCC2C)ccc1OS(=O)(=O)c1ccc(C)cc1 (stereo not drawn)	100.3*	156.7*	1.6	2.5	-26.6	14.2	37.5	/
CCN(CC)CCNC(=O)c1ccc(NC(=O)c2cccc(S(=O)(=O)N3c4ccccc4CC3C)c2)cc1 (stereo not drawn)	79.6*	21.8	27.9	-13.5	-25.6	17.1	26.9	/
CCCCC(=O)NC(c1ccccc1Cl)c1ccc2cccnc2c1O (stereo not drawn)	80.4*	99.3*	86.5*	-26.5	83.4*	40.6	90.5*	22.5
CCN(CC)C(=O)[C@H]1C[C@H](CC(=O)NCc2cccc(C(F)(F)F)c2)C(=O)N2CCc3c([nH]c4cc(CCC(=O)N(C)C)ccc34)[C@]12C	20.1	/	0.7	21.7	/	/	/	/
O=C(O)c1cc2ccccc2c(N=Nc2cccnc2)c1O	61.2*	22.9	11.5	10.2	41.1	2.2	32.5	/
CC1CCCC(C)N1CCCNC(=O)Cn1c(=O)c2cccn2c2cccnc21 (stereo not drawn)	14.1	-0.8	-13.1	1.7	14.8	-11.9	/	/
Cc1ccc(Nc2nc3nonc3[nH]c2=O)cc1C	4.5	6.6	-3.7	-58.8	-39.6	-18.6	/	/
O=C(Nc1nc2ccccc2[nH]1)c1cc(F)cc(F)c1	-59.6	5.7	-112.6	-151.9	-148.2	-141.4	/	/
COC(=O)c1c(N)n(CCCN2CCOCC2)c2nc3ccccc3nc12	-12.1	-3.1	2.3	17.6	2.5	2.0	/	/
O=S(=O)(c1ccc(NC(=S)N/N=C/c2c3ccccc3cc3ccccc23)cc1)N1CCOCC1	58.2*	6.7	-10.6	-14.2	18.7	-7.6	8.8	/
Cc1nn(Cc2ccc(Cl)cc2Cl)c(C)c1NC(=O)c1ccc(COc2cc(Cl)ccc2Cl)o1	58.4*	3.5	8.9	5.2	11.6	12.3	-4.4	/
O=C(/C=C/c1ccc(Cl)cc1)c1cccnc1	10.8	9.1	-12.0	-14.5	/	-17.2	/	/
Oc1ccc(C[C@@H]2CNCCN2CCc2cc(C(F)(F)F)cc(C(F)(F)F)c2)cc1	47.4	36.2	8.7	-7.7	-21.5	16.1	/	/
CSc1ccc(/C=C(\C#N)C(=O)NC2CCCCC2C)cc1 (stereo not drawn)	15.7	40.1	-10.8	-1.4	-9.1	2.6	/	/
